Reference: PubChem BioAssay (NCI)
The panel holds about 83,000 compounds, 20% with a hit somewhere; the sample as a whole holds those more often.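 The endpoint reported here, percent growth, reads 100 for growth as untreated, 0 for no net growth and -100 for all cells dead.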

Columns and labels:
Assay in all cases: NCI-60 one-dose screen, 48 h (100 = growth as untreated, 0 = no growth, -100 = all killed)
Details in all cases: 10 µM unless noted; active = growth percent below 10; inactive = the rest
NCI-H23 lung = system: NCI-H23 lung
NCI-H226 lung = system: NCI-H226 lung
HOP-62 NSCLC = system: HOP-62 NSCLC
NCI-H460 lung = system: NCI-H460 lung
HOP-92 NSCLC = system: HOP-92 NSCLC
NCI-H522 lung = system: NCI-H522 lung
A549/ATCC NSCLC = system: A549/ATCC NSCLC
786-0 renal = system: 786-0 renal
COLO 205 colon = system: COLO 205 colon
DU-145 prostate = system: DU-145 prostate
K-562 leukemia = system: K-562 leukemia
MALME-3M melanoma = system: MALME-3M melanoma
MDA-MB-231 breast = system: MDA-MB-231 breast
RXF 393 renal = system: RXF 393 renal
SF-268 CNS = system: SF-268 CNS
SF-295 CNS = system: SF-295 CNS
SF-539 CNS = system: SF-539 CNS
UACC-257 melanoma = system: UACC-257 melanoma
M14 melanoma = system: M14 melanoma
NCI-H322M lung = system: NCI-H322M lung

Measured: growth

C=CCS(C)(=O)=O
inactive: NCI-H23 lung 106% | NCI-H226 lung 96.7% | HOP-62 NSCLC 87.3% | NCI-H460 lung 105% | HOP-92 NSCLC 99.4% | NCI-H522 lung 92.8% | A549/ATCC NSCLC 92.9% | 786-0 renal 99.4% | COLO 205 colon 96.5% | DU-145 prostate 108% | K-562 leukemia 103% | MALME-3M melanoma 121% | MDA-MB-231 breast 97.9% | RXF 393 renal 98% | SF-268 CNS 103% | SF-295 CNS 93.8% | SF-539 CNS 96.3% | UACC-257 melanoma 89.5% | M14 melanoma 95.8%

CCN(CC)CCOC(=O)Nc1c(C(C)C)cccc1C(C)C
inactive: NCI-H23 lung 109% | NCI-H226 lung 104% | NCI-H322M lung 93.5% | HOP-62 NSCLC 104% | HOP-92 NSCLC 117% | NCI-H522 lung 92.8% | A549/ATCC NSCLC 95.3% | 786-0 renal 105% | COLO 205 colon 117% | DU-145 prostate 116% | K-562 leukemia 99% | MALME-3M melanoma 98.2% | MDA-MB-231 breast 104% | RXF 393 renal 107% | SF-268 CNS 106% | SF-295 CNS 102% | SF-539 CNS 96.6% | UACC-257 melanoma 97.5% | M14 melanoma 107%

CCCOCc1cn[nH]n1
inactive: NCI-H23 lung 107% | NCI-H226 lung 104% | NCI-H322M lung 102% | HOP-62 NSCLC 99.8% | HOP-92 NSCLC 106% | NCI-H522 lung 99.3% | A549/ATCC NSCLC 96% | 786-0 renal 102% | COLO 205 colon 111% | DU-145 prostate 108% | K-562 leukemia 104% | MDA-MB-231 breast 110% | RXF 393 renal 109% | SF-268 CNS 103% | SF-295 CNS 101% | SF-539 CNS 98.8% | UACC-257 melanoma 94% | M14 melanoma 106%

C#CCSc1nnnn1-c1ccccc1
inactive: NCI-H23 lung 97.9% | NCI-H226 lung 82.5% | NCI-H322M lung 98% | HOP-62 NSCLC 105% | HOP-92 NSCLC 50.5% | NCI-H522 lung 92.9% | A549/ATCC NSCLC 64% | 786-0 renal 92% | COLO 205 colon 113% | DU-145 prostate 79.1% | K-562 leukemia 86% | MALME-3M melanoma 104% | MDA-MB-231 breast 96% | RXF 393 renal 67.3% | SF-268 CNS 82.5% | SF-295 CNS 81.1% | SF-539 CNS 80.2% | UACC-257 melanoma 94.4% | M14 melanoma 104%

C/C(=N\O)c1ccccn1
inactive: NCI-H23 lung 104% | NCI-H226 lung 98% | NCI-H322M lung 101% | HOP-62 NSCLC 102% | HOP-92 NSCLC 95.4% | NCI-H522 lung 83.2% | A549/ATCC NSCLC 91.2% | 786-0 renal 101% | COLO 205 colon 108% | DU-145 prostate 106% | K-562 leukemia 106% | MALME-3M melanoma 108% | MDA-MB-231 breast 101% | RXF 393 renal 108% | SF-268 CNS 96.8% | SF-295 CNS 102% | SF-539 CNS 103% | UACC-257 melanoma 86.3% | M14 melanoma 105%

C=CCNC(=S)N/C=C(/C(=O)c1ccccc1)c1ccccc1
inactive: NCI-H23 lung 97.4% | NCI-H226 lung 104% | NCI-H322M lung 111% | HOP-62 NSCLC 96.7% | HOP-92 NSCLC 95.7% | NCI-H522 lung 109% | A549/ATCC NSCLC 103% | 786-0 renal 111% | COLO 205 colon 95.3% | DU-145 prostate 109% | K-562 leukemia 102% | MDA-MB-231 breast 107% | RXF 393 renal 111% | SF-268 CNS 98.2% | SF-295 CNS 110% | SF-539 CNS 101% | UACC-257 melanoma 109% | M14 melanoma 91.9%

CCOP(=O)(OCC)/C(=C\N1C(=O)CC(=O)NC1=S)C(=O)OC
inactive: NCI-H23 lung 97.9% | NCI-H226 lung 95.7% | NCI-H322M lung 107% | HOP-62 NSCLC 88% | HOP-92 NSCLC 107% | NCI-H522 lung 104% | A549/ATCC NSCLC 99.7% | 786-0 renal 108% | COLO 205 colon 99.5% | K-562 leukemia 103% | MALME-3M melanoma 102% | MDA-MB-231 breast 93.6% | RXF 393 renal 103% | SF-268 CNS 101% | SF-295 CNS 102% | SF-539 CNS 109% | UACC-257 melanoma 101% | M14 melanoma 99.2%

Cc1cc(C(=O)NN)c(C#N)c(=O)[nH]1
inactive: NCI-H23 lung 100% | NCI-H226 lung 99.1% | NCI-H322M lung 110% | HOP-62 NSCLC 97% | HOP-92 NSCLC 87.2% | NCI-H522 lung 89.8% | A549/ATCC NSCLC 101% | 786-0 renal 107% | COLO 205 colon 94.1% | DU-145 prostate 106% | K-562 leukemia 116% | MALME-3M melanoma 103% | MDA-MB-231 breast 106% | RXF 393 renal 99.5% | SF-268 CNS 116% | SF-295 CNS 127% | SF-539 CNS 87.7% | UACC-257 melanoma 95.4% | M14 melanoma 100%

N#Cc1ccc2nc[nH]c2c1
inactive: NCI-H23 lung 99.1% | NCI-H226 lung 90.9% | NCI-H322M lung 108% | HOP-62 NSCLC 110% | HOP-92 NSCLC 101% | NCI-H522 lung 102% | A549/ATCC NSCLC 101% | 786-0 renal 106% | COLO 205 colon 112% | DU-145 prostate 101% | K-562 leukemia 106% | MALME-3M melanoma 102% | MDA-MB-231 breast 120% | RXF 393 renal 109% | SF-268 CNS 104% | SF-295 CNS 107% | SF-539 CNS 113% | UACC-257 melanoma 97.9% | M14 melanoma 107%
